Assay outcomes deposited in PubChem by National Center for Advancing Translational Sciences (NCATS).
FLuc modulator = firefly luciferase modulation, counter-screen for miR-21 project; 6.9% of 360,000 active; Potency, µM (highest dose often 57.5 µM), without a hit: at the highest dose activity change, negative = inhibition, hits mostly inhibitors; P08659; purified FLuc, Km substrates, luminescence inhibition;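 note: plate controls were vehicle for no effect and reference inhibitor for full effect; nearly all actives have a fitted effect of over 55% in size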
Target sequence (P08659 whole entry, looked up): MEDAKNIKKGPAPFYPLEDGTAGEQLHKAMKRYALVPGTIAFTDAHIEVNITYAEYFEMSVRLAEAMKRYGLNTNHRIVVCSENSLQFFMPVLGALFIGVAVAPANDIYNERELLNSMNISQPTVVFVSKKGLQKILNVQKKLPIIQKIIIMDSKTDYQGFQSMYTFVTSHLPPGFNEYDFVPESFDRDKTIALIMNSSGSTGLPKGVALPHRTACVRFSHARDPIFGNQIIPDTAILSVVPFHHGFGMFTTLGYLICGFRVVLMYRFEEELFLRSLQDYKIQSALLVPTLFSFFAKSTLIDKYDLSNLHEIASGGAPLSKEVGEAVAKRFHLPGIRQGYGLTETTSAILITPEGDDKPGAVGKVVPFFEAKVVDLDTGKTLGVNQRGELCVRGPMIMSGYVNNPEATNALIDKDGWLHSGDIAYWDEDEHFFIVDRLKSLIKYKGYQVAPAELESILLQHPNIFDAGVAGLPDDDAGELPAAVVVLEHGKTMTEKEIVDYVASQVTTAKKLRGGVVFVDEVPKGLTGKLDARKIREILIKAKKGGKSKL
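Purified P. pyralis luciferase (10nM final) with 10uM D-luciferin and 10uM ATP (Km levels) in 50mM Tris acetate pH 7.5, 10mM Mg acetate, 0.01% Tween-20, 0.05% BSA; qHTS 6-point titration, ~60 µM downward; luminescence read.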
Rab9 promoter act = Rab9 promoter activation; 2.8% of 320,000 active; Potency, µM (doses to about 9.22 µM), inactives show top-dose activation, negative = inhibition, hits mostly activators; AID 485297; Huh7 Rab9 promoter-luciferase reporter, luminescence, 24 h; note: % of control where 0% means no effect; nearly all actives have a fitted effect of over 60% in size
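Huh7 cells stably carrying a Rab9 promoter-luciferase reporter, 1500 cells per well in OP-MEM I with 10% FBS, treated with compound 24 hours at 37C. Luciferase activity read by luminescence after 10 minutes with Amplite reagent.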
SMN2 splice up = increases expression of the SMN2 splice variant; Potency, µM (top dose mostly 46.1 µM), for inactives: at the top dose activity change, positive = activation, actives largely listed as activators; HEK293 SMN2-luciferase splicing reporter, luminescence, 30-36 h; 2.8% of 210,000 active; note: % of control where 0% means no effect; nearly all actives have a fitted effect of over 55% in size
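qHTS luciferase splicing reporter: luminescence rises when SMN2 exon 7 is included in transfected HEK293 cells. Compound exposure lasted 30-36 h at 37C, with 4.5 mM final sodium butyrate as control, followed by a ONE-Glo read.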
NPC1 prom act = NPC1 promoter activation. Huh7 NPC1 promoter luciferase reporter, 24 h. Potency, µM (doses to about 9.22 µM), for inactives: at the top dose activation, actives largely listed as activators. 2.4% of 320,000 active. AID 485313; note: % of control where 0% means no effect; nearly all actives have a fitted effect of over 60% in size
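Compounds in DMSO were transferred onto Huh7 NPC1-luciferase reporter cells pre-incubated 2 h; after 24 h at 37 °C, Amplite reagent was dispensed and luminescence recorded 10 min later.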
ELG1 repair inh = inhibitors of ELG1-dependent DNA repair in HEK293T cells. HEK293T ELG1-luciferase reporter, luminescence, 16 h; DNA damage induced by 5-fluorouridine. Potency, µM (doses to about 46.1 µM), for the others: top-dose activity change, negative = inhibition, hits mostly inhibitors. 2.3% of 330,000 active. AID 504467; note: % is set by controls: 0 for no effect and ±100 for the full control effect; nearly all actives have a fitted effect of over 55% in size
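5-Fluorouridine DNA damage + compound/DMSO, 2,000 cells/well, 16 h, 37 °C/5% CO2. ONE-Glo, 30 min RT, luminescence. Readout = decrease in reporter signal.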
ELG1 genotox = induces genotoxicity in HEK293T cells with luciferase-tagged ELG1 | HEK293T ELG1-luciferase reporter, luminescence, 16 h | Potency, µM (titrated, usually from 46 µM), for inactives: at the highest dose activity change, positive = activation, hits mostly activators | 1.3% of 330,000 active; note: % of control where 0% means no effect; nearly all actives have a fitted effect of over 60% in size
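DMSO vehicle served as control against compound-treated ELG1-luciferase HEK293T cells; exposure lasted 16 hr at 37 °C and 5% CO2, followed by ONE-Glo luminescence detection after 30 min.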
Starred values were filed as active, the others as inactive; ? = inconclusive; / = no result given; [ ] = dose if it differs, or a comment. An excerpt weighted towards active compounds, which were near 9.3% of everything screened. Calls come from the whole dose curve; as a rule, active = well fitted curve in the direction sought with a large enough effect; inconclusive = small, poorly fitted or top-dose-only effect, or another doubt; inactive = no such curve, though single readings can be large; an effect the other way counts as inactive or inconclusive. Potency is the fitted concentration of half-maximal effect.

SMILES | FLuc modulator | Rab9 promoter act | SMN2 splice up | NPC1 prom act | ELG1 repair inh | ELG1 genotox
Nn1c(-c2cccc([N+](=O)[O-])c2)nc2ccccc2c1=O | -1% | 5% | / | 0% | 13% | 0%
CC(C)(C)c1ccc(C(=O)Nc2nnc(C3=COCCO3)o2)cc1 | 21µM* | -2% | / | -3% | 11% | -3%
Cc1cccc(-n2c(C)cc(C=C3C(=O)c4ccccc4C3=O)c2C)c1 | 0.85µM* | ? | -21% | ? | ? | ?
Cn1c2ccccc2c2cc(/C=N/NC(=O)c3ccccc3F)ccc21 | 7.6µM* | 13% | / | -10% | 23µM* | -11%
COc1cc(/C=N/NC(=O)CSc2ccccn2)ccc1OC(C)C | 4.3µM* | ? | / | 12% | ? | ?
CCC(C)(CC(=O)O)CC(=O)Nc1cc(C(F)(F)F)cc(C(F)(F)F)c1 (stereo unspecified) | -1% | 1% | / | -4% | ? | -3%
O=C(NNC(=O)c1ccc2[nH]c(=O)c(=O)[nH]c2c1)c1cccc(Br)c1 | -7% | -1% | / | -5% | 24% | 4%
NC(=O)/C(=C\c1ccccc1)NC(=O)c1ccc(NC(=O)c2ccccc2)cc1 | -4% | 0% | / | -2% | -5% | -1%
Cc1ccc(NC(=O)CCc2c(C)nc3cc(-c4ccccc4)nn3c2C)cc1F | 11µM* | / | 19% | / | / | /
O=C(/C=C/c1ccco1)Nc1ccccc1C(=O)Nc1cccc(C(=O)O)c1 | 3µM* | 1% | / | 2% | ? | 4%
C[C@H](CO)N1C[C@H](C)[C@@H](CN(C)C)Oc2c(NC(=O)CCC(F)(F)F)cccc2C1=O | / | / | / | / | 15% | -1%
C/C(=N/NC(=O)c1ccoc1C)c1ccc(NC(=O)C2CCCC2)cc1 | ? | 27% | ? | 23% | ? | ?
COc1ccccc1CNCC(=O)Nc1cc(S(=O)(=O)N2CCOCC2)ccc1Cl | -1% | -6% | / | -3% | 21µM* | -7%
CCOc1cc(C(=O)N(C)CC(=O)Nc2cccc(F)c2)ccc1OCC(=O)N1CCOCC1 | 1% | 1% | / | -3% | 17% | 0%
CCOc1ccc(-c2cn3nc(CC(C)C)sc3n2)cc1 | 2.7µM* | / | 17% | / | / | /
COc1ccc(NC(=O)CN2CCN(c3nc(-c4cccc(OC)c4)cs3)CC2)cc1 | ? | -10% | -82% | -9% | 12µM* | -11%
CC1CCCC(C)N1C(=O)CSc1nnc(-c2ccco2)n1C (stereo unspecified) | 4% | 3% | / | 1% | 23% | 3%
COc1ccccc1N1CCN(/N=C/c2cccc(Cl)c2)CC1 | 12µM* | 2.2µM* | / | 3.2µM* | ? | 16µM*
C[C@H](NC(=O)c1ccco1)C(=O)Nc1ccc2c(c1)OCO2 | -15% | 1% | -1% | 3% | -3% | 0%
COc1ccc(-n2c(C)cc(C3=NNC(=NC4CC4)SC3)c2C)cc1 | 5.4µM* | 0% | 4µM* | -2% | ? | ?
O=C(CCn1cnnn1)Nc1cc(C(F)(F)F)cc(C(F)(F)F)c1 | -14% | / | 1% | / | / | /
CCn1nnnc1SCC(=O)Nc1nnc(C(C)C)s1 | 5% | -5% | 0.4µM* | -2% | ? | 5%
C=CCOc1c(Br)cc(CNc2ccc(NC(=O)C(C)C)c(OC)c2)cc1OC | 4% | -4% | -13% | -8% | -7% | -2%
CCOc1ccc(NC(=O)c2cn(-c3ccc(OCC)cc3)c(=O)c3cc(OC)c(OC)cc23)cc1 | 8% | -1% | 3% | 2% | ? | 2%
CCc1ccc(NC(=S)N(Cc2ccccc2)Cc2ccccn2)cc1 | -10% | 14% | ? | -2% | 10% | -8%
SMILES | FLuc modulator | Rab9 promoter act | SMN2 splice up | NPC1 prom act | ELG1 repair inh | ELG1 genotox
CCc1cccc(C)c1NC(=O)CSc1nnc(CC)n2c1cc1occc12 | 0% | / | / | / | / | /
O=C(O)c1cc(OCc2ccccc2)cc(OCc2ccccc2)c1 | 1% | -8% | / | -1% | -5% | -6%
COc1cccc(CCNC(=O)CCc2nnc(Cc3cc(OC)ccc3OC)o2)c1 | ? | 22% | / | 2% | ? | 10%
O=C(Cn1ncn2nc(-c3ccccc3)cc2c1=O)NCc1ccccn1 | 11µM* | 11% | / | 1% | 21% | 2%
O=C(O)c1sccc1OCc1ccccc1 | 5% | 0% | -14% | -8% | -13% | -3%
O=C(Cc1ccccc1)Nc1ccc(SC(F)F)cc1 | 17µM* | 3.2µM* | 11µM* | 4µM* | ? | 12%
O=C(Nc1cc(Cl)ccc1Cl)c1noc2c1CCCC2 | -9% | -2% | / | 2% | 15% | 1%
COc1ccc(CCNC(=O)COc2ccc(S(=O)(=O)NC3CCCCC3)cc2Cl)cc1OC | 0% | -2% | -3%[1.84 µM] | -5% | 21µM* | -4%
CCOC(=O)C1CCCN(c2ncnc3c2cnn3-c2ccc(Cl)cc2)C1 (stereo unspecified) | 12µM* | ? | 27% | ? | ? | 6%
COc1ccccc1C(=O)NCCNC(=O)c1ccc(C)nc1 | 1% | 3% | / | -3% | -4% | 5%
Fc1ccc(-c2nc3n(n2)Cc2ccccc2-3)cc1 | 0.6µM* | ? | 2.8µM* | ? | ? | 0.41µM*
Cc1csc(NC(=O)CCc2c(C)nc3cc(-c4cccc(F)c4)nn3c2C)n1 | 6% | -7% | -44% | 0% | ? | -11%
Cc1csc(N/N=C/c2ccc(O)c([N+](=O)[O-])c2)n1 | 21µM* | 4% | 18% | 2% | ? | ?
